Measurements published in PubChem BioAssay (NCI).
This is part of a sample that, as a whole, favours compounds with a hit. Of some 83,000 tested, about 20% had one in any assay.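 Each cell line was grown in a 96-well plate and treated with one concentration of compound for 48 hours. Values below 10 were considered active.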 A number with no mark means an inactive call. Activity calls are given as the source filed them.

Columns and labels:
Test in all cases: NCI-60 one-dose screen, 48 h (100 = growth as untreated, 0 = no growth, -100 = all killed)
Settings in all cases: 10 µM unless noted
HCT-15 colon = test system: HCT-15 colon
HT29 colon = test system: HT29 colon
SNB-75 CNS = test system: SNB-75 CNS
SNB-19 CNS = test system: SNB-19 CNS
U251 CNS = test system: U251 CNS
SK-MEL-5 melanoma = test system: SK-MEL-5 melanoma
UACC-62 melanoma = test system: UACC-62 melanoma
LOX IMVI melanoma = test system: LOX IMVI melanoma
SK-MEL-28 melanoma = test system: SK-MEL-28 melanoma
SK-MEL-2 melanoma = test system: SK-MEL-2 melanoma
EKVX NSCLC = test system: EKVX NSCLC
SN12C renal = test system: SN12C renal
UO-31 renal = test system: UO-31 renal
TK-10 renal = test system: TK-10 renal
ACHN renal = test system: ACHN renal
CAKI-1 renal = test system: CAKI-1 renal
A498 renal = test system: A498 renal
CCRF-CEM leukemia = test system: CCRF-CEM leukemia
MOLT-4 leukemia = test system: MOLT-4 leukemia

Structure (SMILES)	growth (HCT-15 colon)	growth (HT29 colon)	growth (SNB-75 CNS)	growth (SNB-19 CNS)	growth (U251 CNS)	growth (SK-MEL-5 melanoma)	growth (UACC-62 melanoma)	growth (LOX IMVI melanoma)	growth (SK-MEL-28 melanoma)	growth (SK-MEL-2 melanoma)	growth (EKVX NSCLC)	growth (SN12C renal)	growth (UO-31 renal)	growth (TK-10 renal)	growth (ACHN renal)	growth (CAKI-1 renal)	growth (A498 renal)	growth (CCRF-CEM leukemia)	growth (MOLT-4 leukemia)
Cc1ccc(O)c(N2C(=NCc3ccco3)NS(=O)(=O)c3cnccc32)c1	112%	111%	106%	110%	100%	118%	96.7%	103%	107%	106%	101%	101%	91.2%	124%	106%	68.4%	109%	61.2%	87.9%
Cc1ccc(C2=NN3C(C2)c2cc(Br)ccc2OC32CCN(Cc3ccccc3)CC2)o1 (stereo unspecified)	85.1%	107%	79%	94.9%	96.3%	92.1%	82.3%	94.4%	102%	100%	86.3%	91.5%	58.6%	116%	98.7%	71.6%	105%	80.3%	79.6%
C#CCOc1ccc2ncnc(Nc3cccc(CNC(=O)CCl)c3)c2c1	45.2% [8.25 µM]	35% [8.25 µM]	15.5% [8.25 µM]	60.7% [8.25 µM]	10.1% [8.25 µM]	14.5% [8.25 µM]	40.3% [8.25 µM]	53.9% [8.25 µM]	69% [8.25 µM]	49.6% [8.25 µM]	58.7% [8.25 µM]	30.3% [8.25 µM]	39.8% [8.25 µM]	38% [8.25 µM]	37.8% [8.25 µM]	39.6% [8.25 µM]	-1.38% [8.25 µM] (active)	14.4% [8.25 µM]	15.1% [8.25 µM]
COc1ccc(S(=O)(=O)N2CCCCC2)cc1NC(=O)c1[nH]c(C)c2c1CCCCC2=O	5.16% (active)	11%	5.25% (active)	36.1%	23.4%	-24.4% (active)	14.5%	-56.6% (active)	48.1%	19.6%	33.9%	34.9%	9.67% (active)	1.34% (active)	19.8%	11.4%	-19.2% (active)	42%	36.6%
CC(C)(C)c1cc(C(C)(C)C)cc(S(=O)(=O)Nc2cc3ccccc3cc2C(=O)NCCN)c1	38.8%	-43.7% (active)	63.4%	68.9%	-21.8% (active)	81.1%	55%	-77.8% (active)	-44.9% (active)	62.3%	89.5%	46.6%	53.2%	78.8%	70.9%	64%	-2.57% (active)	57.7%	77%
C=C1c2nc3ccccc3n2C=C(c2ccc(OC)cc2)N1Cc1ccccc1	73.8%	73.2%	109%	79.3%	80.5%	87.1%	88.6%	91.1%	119%	57.7%	62.6%	98.7%	54.6%	118%	96.2%	101%	69.7%	78.9%	71.5%
COc1cc2nnc3c4cccnc4[nH]c3c2cc1OC	16%	-2.61% (active)	51.2%	75.7%	1.26% (active)	93.5%	30.8%	12.8%	47.6%	80.1%	73.1%	33%	-52.8% (active)	42.9%	-36.7% (active)	-14.7% (active)	106%	-37.5% (active)	
C#CCOc1ccc2ncnc(Nc3cccc(CNC(=O)C=C)c3)c2c1	104% [8.25 µM]	108% [8.25 µM]	88.6% [8.25 µM]	98.1% [8.25 µM]	94.6% [8.25 µM]	96% [8.25 µM]	99.6% [8.25 µM]	97.3% [8.25 µM]	97.5% [8.25 µM]	104% [8.25 µM]	98.6% [8.25 µM]	95.5% [8.25 µM]	82.3% [8.25 µM]	91.5% [8.25 µM]	95.8% [8.25 µM]	96.3% [8.25 µM]	58.8% [8.25 µM]	111% [8.25 µM]	100% [8.25 µM]
